± gives the standard deviation of the averaged measurements. The full ranking holds about 33,000 sequences; the median of “E-score (rank enrichment, -0.5 to 0.5)” is about -0.0043, and the highest 2% start at about 0.24. What follows is part of a selection rich in the highest values, with near analogues and random picks from the rest.
Each sequence was assayed on 2Sp-muMax20 (muMax20 with two 2,6-bis(methyl)pyridine Cys staples) (assay: PBM 8-mer E-score (E-score (rank enrichment, -0.5 to 0.5)); higher = stronger preferential binding).
Protocol: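 Protein binding microarray (universal PBM chip covering all 10-mers in fixed probe flanks) with chemically synthesized human Max(13-93) bHLH-LZ analogs (not full-length Max) bearing noncanonical residues (hArg, Tha, Aib, Nle at 65) and aromatic Cys staples. Read-out per 8-mer (and its reverse complement): E-score (rank-based enrichment, -0.5 to 0.5) and Z-score of median probe intensity.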

In order of falling “PBM 8-mer E-score” value:
1. AACACGTG  0.4615 ± 0.0029
2. CACACGTG  0.384 ± 0.019
3. CATGCATG  0.382 ± 0.024
4. AATGCATT  0.356 ± 0.017
5. TTGCGCAA  0.344 ± 0.0038
6. CGTGCACG  0.338 ± 0.0045
7. ATGCGCAT  0.335 ± 0.061
8. ACATGCAT  0.333 ± 0.0087
9. ACATGTAC  0.311 ± 0.0047
10. ATACGCAA  0.308 ± 0.062
11. CATGCGAC  0.308 ± 0.019
12. GCATGCGA  0.3 ± 0.012
13. ACCCCATG  0.297 ± 0.047
14. CATACGTA  0.297 ± 0.012
15. AAATGTAC  0.296 ± 0.052
16. ACGTTATG  0.284 ± 0.0056
17. ACTTTATG  0.281 ± 0.065
18. CATGCAAC  0.281 ± 0.056
19. ACATGTAT  0.277 ± 0.0074
20. CGCCCACC  0.274 ± 0.055
21. AATCACAT  0.27 ± 0.019
22. AACCCACC  0.267 ± 0.025
23. GCCCCAAC  0.267 ± 0.013
24. TCCCCAAA  0.256 ± 0.079
25. CATTCAAA  0.256 ± 0.027
26. CCTTCACA  0.256 ± 0.018
27. AATCACGT  0.254 ± 0.024
28. ACATGTCT  0.251 ± 0.006
29. CATGCACA  0.251 ± 0.033
30. CATAATAC  0.249 ± 0.028
31. CATTCACA  0.248 ± 0.016
32. GCATGCAA  0.244 ± 0.014
33. ACATGTAG  0.241 ± 0.051
34. ACATGTAA  0.24 ± 0.04
35. ACCCCACA  0.239 ± 0.02
36. ATATTGCC  0.238 ± 0.0041
37. CATAATAG  0.237 ± 0.028
38. GCCCCACC  0.237 ± 0.039
39. AATCACAC  0.236 ± 0.041
40. GTATGTAA  0.236 ± 0.055
41. ACCCCACC  0.236 ± 0.05
42. CTTTCAAA  0.236 ± 0.026
43. TCCCCACA  0.235 ± 0.0063
44. AATGCATG  0.233 ± 0.038
45. GCCCCACA  0.223 ± 0.042
46. TCATGCAA  0.219 ± 0.014
47. GCATGCAC  0.216 ± 0.023
48. ACGTGCAA  0.212 ± 0.029
49. GCATGTAC  0.2075 ± 0.0014
50. CATGCATA  0.207 ± 0.0092
51. AAAGTTTA  0.206 ± 0.054
52. AATACGTA  0.206 ± 0.064
53. ACGTTATA  0.204 ± 0.072
54. CCCAACCC  0.204 ± 0.019
55. TATTCAAA  0.197 ± 0.036
56. ATGCGCAC  0.195 ± 0.071
57. AATCACGC  0.193 ± 0.015
58. ACTTTATA  0.192 ± 0.053
59. CATGTTAA  0.191 ± 0.048
60. GCCCCAAA  0.188 ± 0.0029
61. ATGCGCAA  0.184 ± 0.017
62. ACCCCACT  0.183 ± 0.027
63. ATTACTTG  0.18 ± 0.017
64. GTAGCTTA  0.179 ± 0.047
65. CGTTATGC  0.177 ± 0.027
66. AACTCATG  0.176 ± 0.077
67. AACTCAAA  0.172 ± 0.036
68. AACCCACG  0.17 ± 0.037
69. AAACAGAA  0.168 ± 0.015
70. AGATGTAG  0.167 ± 0.023
71. AGATGTAT  0.167 ± 0.023
72. GATGACGA  0.165 ± 0.017
73. CATGCGAG  0.165 ± 0.062
74. GCATGCGC  0.164 ± 0.06
75. ACATGTCG  0.164 ± 0.071
76. AATGCATA  0.16 ± 0.074
77. ACTCTCTA  0.158 ± 0.0044
78. CATAATGG  0.153 ± 0.026
79. GATCACAC  0.153 ± 0.019
80. ACATGTCC  0.151 ± 0.033
81. CCATGTAG  0.148 ± 0.0044
82. AATCACAA  0.144 ± 0.036
83. GATCATGA  0.139 ± 0.016
84. AACCCATG  0.139 ± 0.032
85. AATAATAG  0.137 ± 0.084
86. AATGCAAC  0.136 ± 0.035
87. TGGTGTAA  0.135 ± 0.039
88. ATCCAGTA  0.134 ± 0.028
89. ATTGCATC  0.134 ± 0.014
90. AAATGTAG  0.134 ± 0.1
91. CTCTTCAC  0.129 ± 0.00049
92. AATCCAGA  0.124 ± 0.08
93. CCATGTAA  0.122 ± 0.09
94. ATAGTTGA  0.121 ± 0.077
95. CATCACAC  0.118 ± 0.035
96. ATATTGCG  0.117 ± 0.029
97. GTAGTTGA  0.116 ± 0.0092
98. TAAGGGTA  0.115 ± 0.039
99. GAGCAGTA  0.113 ± 0.0065
100. GCGCCTCC  0.111 ± 0.079
101. CAAAAGTG  0.11 ± 0.016
102. ACCCCATA  0.107 ± 0.075
103. GACCCACC  0.106 ± 0.043
104. AAGCTGAA  0.104 ± 0.047
105. CATGCAAG  0.103 ± 0.05
106. ATAAGGGA  0.102 ± 0.04
107. CGTGCACA  0.102 ± 0.071
108. CCATGCGA  0.0984 ± 0.026
109. ACATGCAC  0.0958 ± 0.01
110. ATATGTAA  0.0958 ± 0.035
111. AACACGTC  0.0953 ± 0.04
112. ACTATGAC  0.0953 ± 0.0015
113. ATTTCAAA  0.0933 ± 0.0025
114. TCATGTAA  0.0907 ± 0.036
115. ATAGTATC  0.0888 ± 0.11
116. CATGCACG  0.0888 ± 0.024
117. CACACGTA  0.0876 ± 0.11
118. CTTGATAA  0.0868 ± 0.0083
119. AAATGTAT  0.0866 ± 0.053
120. GATAGGGC  0.081 ± 0.019
121. CATGCATC  0.081 ± 0.025
122. AACACGTA  0.0789 ± 0.055
123. GATGCACA  0.0774 ± 0.012
124. CACCCACC  0.0762 ± 0.08
125. GTTTCAAA  0.073 ± 0.063
126. ACGGGGCG  0.0718 ± 0.047
127. CTCCTACA  0.0705 ± 0.028
128. CCCCCACG  0.0635 ± 0.0042
129. CATAATAA  0.0619 ± 0.015
130. TACGCGTA  0.0583 ± 0.054
131. ACATGCAG  0.0533 ± 0.012
132. AAAAAACT  0.0474 ± 0.0053
133. ATACGCAG  0.0458 ± 0.043
134. GATTCACA  0.0451 ± 0.093
135. GAAAGTAA  0.0437 ± 0.0096
136. ACCCCACG  0.0387 ± 0.033
137. ACTGTGCC  0.0364 ± 0.042
138. CCCTTCAC  0.0356 ± 0.018
139. ACGTTATC  0.034 ± 0.046
140. CGACAATA  0.0335 ± 0.093
141. CTCATGCC  0.0321 ± 0.035
142. AATGCGAC  0.0252 ± 0.028
143. CTGGGCGC  0.0231 ± 0.038
144. CATTCACG  0.0213 ± 0.074
145. CTTATGAC  0.0201 ± 0.0061
146. TGTGCACA  0.0196 ± 0.045
147. ATGCGCAG  0.0186 ± 0.025
148. AGGAGGCG  0.0177 ± 0.059
149. ATGACAAC  0.0122 ± 0.037
150. CATACGTC  0.0118 ± 0.0042
151. ACTTCACA  0.00636 ± 0.061
152. CAATGTAC  0.00633 ± 0.095
153. CTATGTAA  0.00312 ± 0.013
154. AGAGGGCT  -0.00447 ± 0.07
155. CCATCCCG  -0.00777 ± 0.0093
156. CGCAAAAA  -0.00934 ± 0.005
157. ACGAGCCT  -0.00942 ± 0.0098
158. AACGTCCA  -0.012 ± 0.044
159. ATCTCTGA  -0.0124 ± 0.14
160. CAAGAGCC  -0.0162 ± 0.036
161. ATTTGGCA  -0.0164 ± 0.011
162. CGAGGAAG  -0.0173 ± 0.064
163. AGCCCACC  -0.0175 ± 0.041
164. ACAAGTGT  -0.0219 ± 0.043
165. GCTTTGCA  -0.0268 ± 0.02
166. CGCCCACG  -0.0323 ± 0.074
167. ACTTTATC  -0.0354 ± 0.037
168. AATAATAC  -0.0356 ± 0.042
169. CAAGGCTG  -0.037 ± 0.11
170. AGGTGGAG  -0.0381 ± 0.055
171. AGCGGATC  -0.0391 ± 0.022
172. GTGCGCAA  -0.0392 ± 0.038
173. AGAGGACT  -0.0403 ± 0.059
174. CACACGTC  -0.0411 ± 0.069
175. AATCACGA  -0.0412 ± 0.011
176. GAACGTAC  -0.045 ± 0.0085
177. CTATTGCC  -0.045 ± 0.019
178. GTCTCTCA  -0.0452 ± 0.0099
179. AAGGCGTG  -0.0484 ± 0.012
180. CCTTCACG  -0.0558 ± 0.019
181. AATCACAG  -0.0564 ± 0.011
182. CCATGTAC  -0.0575 ± 0.098
183. CACAAGGG  -0.0596 ± 0.022
184. GGTTACTA  -0.067 ± 0.092
185. CCAGCAGA  -0.0671 ± 0.018
186. GGAATTTA  -0.0803 ± 0.093
187. GTACGCAA  -0.0841 ± 0.033
188. CCCGTACG  -0.0914 ± 0.052
189. GCAAATCC  -0.0919 ± 0.086
190. AGGGCTCA  -0.0979 ± 0.031
191. CATTCAAG  -0.108 ± 0.079
192. AGACTCAA  -0.111 ± 0.022
193. GTCTTTGA  -0.121 ± 0.016
194. ACCAAGGG  -0.132 ± 0.035
195. ATACCAGG  -0.136 ± 0.023
196. GCATTACC  -0.136 ± 0.01
197. AGTCTAAA  -0.14 ± 0.013
198. AGGCTAGA  -0.144 ± 0.033
199. ACGAACTC  -0.159 ± 0.021
200. TCCCCCAA  -0.174 ± 0.034
201. AGACTGTC  -0.179 ± 0.036
202. ACCCCCAC  -0.19 ± 0.027
203. CAACCTCG  -0.194 ± 0.05
204. CCCCCAAA  -0.195 ± 0.075
205. CCCCCACA  -0.205 ± 0.084
206. GATCTTCC  -0.219 ± 0.038
207. GCGATGCC  -0.221 ± 0.0047
208. AGGTTTAC  -0.222 ± 0.071
209. GCGGCAGA  -0.228 ± 0.049
210. CCGGCCGG  -0.229 ± 0.081
211. ACGGGACC  -0.245 ± 0.039
212. CACGGCTA  -0.249 ± 0.073
213. CCCCCAAC  -0.253 ± 0.01
214. AGCCGGTG  -0.254 ± 0.045
215. GTTACCGA  -0.284 ± 0.013
216. CCCTGGGA  -0.29 ± 0.01
217. CCCCCAGC  -0.295 ± 0.034
218. CCGTGGAC  -0.2957 ± 0.0024
219. CCCCCACC  -0.321 ± 0.032

Source: the supplement of paper PMC12636033
